# Sampled rows, rich in hits. Any-hit rate of the full collection: about 3%.
# ALOX12 inh – blocks human arachidonate 12S-lipoxygenase; 580,000 compounds, 1.1% hits; purified 12hLO, xylenol orange hydroperoxide absorbance; P18054; Potency, µM (doses to about 108 µM), for the others: at the top dose activity change, negative = inhibition, hits mostly inhibitors; active = well fitted inhibition curve with a large enough effect; inconclusive = small, poorly fitted or top-dose-only effect, or another doubt; inactive = no such curve, though single readings can be large or run the other way; note: potency is the fitted concentration of half-maximal effect; % is set by controls: 0 for no effect and ±100 for the full control effect
#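 Hydroperoxide product was detected by ferrous iron/xylenol orange as the 573 to 405 nm absorbance ratio. Arachidonic acid at 40 uM (final) was turned over for 30 min at room temperature by 150 nM human 12hLO, pH 7.0 Hepes buffer, after 15 min compound preincubation.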
# LDHA inh – LDHA (human) enzyme inhibition; P00338; purified LDHA, NADH/diaphorase-resazurin fluorescence; active compounds read low; activity change, % (values are at about 110 or 230 µM); 480,000 compounds, 0.15% hits; AID 1347041; in the data active = activity change below about -30%; inconclusive = mostly about -25% to -30%;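 note: plate controls were DMSO wells for no effect and wells without enzyme for full effect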
#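 Resorufin fluorescence (ex540/em590), read at 0 and 20 min after diaphorase/resazurin addition, reports the NADH left after a 5 min room-temperature reaction of 2 nM human LDH5 with 0.06 mM NADH and 0.2 mM pyruvate.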
# KCNH2 3.1 block – blocks the human KCNH2 3.1 channel isoform. U2OS KCNH2 3.1, thallium flux FluxOr; active compounds read low. activity change, % (tested at about 1.8 µM). AID 720553. 340,000 compounds, 0.95% hits;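 active = maximum activity change below -70%; inconclusive = maximum activity change from -70% to -50%; inactive = maximum activity change above -50%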;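 note: thallium influx rate constant from kinetic fluorescence after stimulation buffer; % is set by controls: 0 for no effect and ±100 for the full control effect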
#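 Kinetic fluorescence (2 min after stimulation buffer) measures Tl+ influx through KCNH2 3.1 expressed by viral transduction in U2OS cells; the rate constant is normalized against DMSO controls serving as positive and negative references.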
# KCNH2 WT inh – blocks the wildtype human KCNH2 potassium channel | Q12809 | U2OS, BacMam KCNH2, thallium flux FluxOr; active compounds read low | activity change, % at 1.84 µM | 340,000 compounds, 0.37% hits;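 active = maximum activity change below -70%; inconclusive = maximum activity change between -70% and -50%; inactive = maximum activity change above -50%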; note: % is set by controls: 0 for no effect and ±100 for the full control effect
#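 U2OS cells transduced with wild-type KCNH2 virus are loaded with FluxOr dye for 45 min, and thallium flux is measured in kinetic reads before and after stimulation buffer. Rate constants are normalized to DMSO controls.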
# Chronic BCR inh – blocks chronic active B-cell receptor signaling; ABC-DLBCL IkBa-CBG/CBR reporter, luminescence ratio, 4 h; Potency, µM (titrated, usually from 46.1 µM), for inactives: at the top dose activity change, negative = inhibition, usual class: inhibitors; 340,000 compounds, 0.05% hits; active = well fitted inhibition curve with a large enough effect in the signal ratio, with a control signal flat, not every such curve was filed as active; inconclusive = small, poorly fitted or top-dose-only effect, or effect the other way, or a change in a side signal; the % refers to the signal ratio;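 note: potency is the fitted concentration of half-maximal effect; plate controls were basal doxycycline-induced cells for no effect and cells given 10 µM MG132 for full effect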
#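 Concentration-response series (up to 46 uM) were applied to TMD8 dual-reporter cells for 4 h at 37C with doxycycline. Green/red ratio, after filter-overlap correction, defined %Activity; red signal alone was normalised to basal cells and zero luminescence.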
# ClpP mod – qHTS Assay for Activators of ClpP. ATP-dependent Clp protease proteolytic subunit (Bacillus subtilis (strain 168)), P80244. purified B. subtilis ClpP, FRET peptide cleavage, 20 min. Potency, µM (titrated, usually from 57.5 µM), inactives show top-dose activity change, negative = active. 340,000 compounds, 1.9% hits. AID 651965, 2013; active = well fitted falling curve with a large enough effect; inconclusive = small, poorly fitted or top-dose-only effect; inactive = no such curve, though single readings can be large or run the other way; note: potency is the fitted concentration of half-maximal effect; the source files actives as falling curves though it sought activators and does not explain the sign; nearly all actives have a fitted effect of over 65% in size
#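 ClpP 10 microg/mL final, pH 8 Tris/KCl buffer with BSA, glycerol, Tween-20; compound pinned in; FRET-FV substrate; RT 20 min; Ex320/Em430; ΔFRET vs ADEP 5.8 microM, DMSO, no enzyme.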
# * hit, by the source's call; ? = inconclusive; . = no result given; [ ] = another dose, or the depositor's remark.
SMILES,ALOX12 inh,LDHA inh,KCNH2 3.1 block,KCNH2 WT inh,Chronic BCR inh,ClpP mod
Cc1ccc(C)c(NC(=O)Cn2c(=O)n(Cc3ccco3)c(=O)c3oc4ccccc4c32)c1,-32%,-6,.,.,.,32µM*
O=C(CN1CCN(CC(=O)Nc2ccccc2C(=O)c2ccccc2)CC1)Nc1ccc(F)cc1,-4%,-32*,.,.,.,.
CCCn1cc(S(=O)(=O)c2ccccc2)c(=O)c2cc(F)c(N3CCCCC3)cc21,-2%,-8,.,.,.,?
Nc1c(S(=O)(=O)c2cccs2)c2nc3ccccc3nc2n1Cc1cccs1,248%,1,-30,-7,?,32µM*
CC(=O)CCc1ccc(OCCCCN2CCC(Cc3ccccc3)CC2)cc1,?,-12,-94*,27,?,.
CN(Cc1ccccc1O)CC1CCCN(CCc2ccc(Cl)cc2)C1 (stereo not given),-22%,-16,-86*,1,-1%,-1%
COc1ccc(CN2C(=O)C(n3c(C)ccc3C)c3cc(OC(F)(F)F)ccc32)cc1 (stereo not given),40µM*,.,.,.,.,.
CC(C)CNc1oc(/C=C/c2cccs2)nc1C#N,?,-1,.,.,.,.
COc1ccc(CNC(=O)c2cccc(C)c2C)cc1C(=O)O,-14%,-10,.,.,.,.
Cc1onc(-c2ccccc2)c1C(=O)n1nnc2ccccc21,0%,-6,-2,-5,20%,28µM*
COc1cc(CN2CCC(C)CC2)ccc1OCc1ccccc1,?,-20,-14,29,4%,-2%
CCOc1ccccc1CNC(=O)c1cc(-c2ccc(Cl)s2)nc2ccccc12,-19%,5,.,.,.,28µM*
COc1ccc(-c2cc(C(=O)NCCc3ccccc3)c3c(-c4ccccc4)[nH]nc3n2)cc1,-21%,-16,.,.,.,13µM*
Cc1cc(CC(C)C)n(-c2nc3ccccc3c(=O)n2OCC(=O)N(C)C)n1,6%,-7,-9,-7,-8%,-3%
CC(C)(C)c1ccc(/C=N/NC(=S)NC2CCCCC2)cc1,28µM*,-7,11,15,6%,-3%
COc1cccc(C2NC(=S)N(Cc3ccc(F)cc3)C(C)=C2C(C)=O)c1 (stereo not given),45µM*,.,.,.,.,.
COc1ccccc1C1CC(=O)Nc2cc3c(cc21)OCCO3 (stereo not given),?,0,-3,-37,23µM*,2%
COc1cccc(-n2ccn3c(SCC(=O)N4CCN(c5ccc(F)cc5)CC4)nnc3c2=O)c1,5%,-2,.,.,.,.
CCN(C(=O)COC(=O)c1ccc(OCc2c(C)noc2C)cc1)c1ccccc1,-1%,-7,5,9,-30%,25µM*
CCC(C)c1ccc(O)c(NC(=S)NC(=O)c2cccs2)c1 (stereo not given),22µM*,-5,6,8,.,1%
CN(Cc1ccc(F)cc1)C(=O)NC1CCCC(C(F)(F)F)C1 (stereo not given),?,-10,.,.,.,.
CC1C(c2cccs2)=[N+]([O-])C(C)(c2ccc(Cl)cc2)N1O (stereo not given),?,8,.,.,.,.
COc1ccc(CNC(C)CCc2ccccc2)cc1 (stereo not given),?,-1,-46,18,0%,.
Cc1ccccc1-c1cc(C(=O)O)c2ccc(C)c(C)c2n1,?,8,.,.,.,.
CNc1nc(Cl)c(SC)c(NC2CCCCC2)n1,5%,-4,.,-13,-1%,.
SMILES,ALOX12 inh,LDHA inh,KCNH2 3.1 block,KCNH2 WT inh,Chronic BCR inh,ClpP mod
COc1cccc(CN2CCN(C(=S)NCc3ccc(Cl)cc3)CC2)c1,-3%,-6,-75*,15,?,-4%
Cn1c(=N)c(S(=O)(=O)c2ccc(F)cc2)cc2c(=O)n3ccccc3nc21,?,-5,-5,-4,1%,-7%
Cc1ccc(C)c(C(NC(=O)C2CCCCC2)c2cccnc2)c1 (stereo not given),29%,2,.,.,.,.
Cc1cc(NCCCN2CCOCC2)n2nc(C)c(-c3ccccc3)c2n1,-21%,-4,-19,4,1%,-13%
Cc1cc(C)c(S(=O)(=O)N2CCCc3ccccc32)c(C)c1,?,-3,-95*,-7,3%,-4%
COc1ccc(-c2cc(-c3ccco3)[nH]c(=O)c2C#N)cc1,40µM*,2,0,-3,7%,5%
C=CCn1c(COc2cccc3ccc(C)nc23)nnc1SCC(=O)OC,0%,-12,8,6,-6%,28µM*
O=C(NCCc1noc(-c2ccncc2)n1)c1n[nH]c2c1CCCCCC2,74%,.,.,.,.,.
Oc1ccc(/C=N/N=C/c2ccc(O)c(O)c2)cc1O,1.1µM*,17,9,-1,?,.
CCN(CC)c1ccc(/C=C/C(=O)C2C(=O)C=C(C)OC2=O)cc1 (stereo not given),4%,10,-78*,?,-4%,.
CC1CCN(C(=O)c2ccccc2OCC2CCCN(Cc3cccnc3)C2)CC1 (stereo not given),58%,.,.,.,.,.
CC1(C)CC(C(N)=S)CCO1 (stereo not given),0%,-10,10,6,-5%,.
CCCC(Oc1ccc(Br)cc1)c1nc2c3cc(OC)c(OC)cc3nc(=S)n2[nH]1 (stereo not given),?,-6,-11,5,?,-2%
Cc1cc(N2CCN(C(C(=O)O)c3c[nH]c4ccc(CO)cc34)CC2)nc2ccccc12 (stereo not given),?,0,.,.,.,.
CCCCCC(=O)Nc1cccc(C2=NOC3(C2)C[C@@H](C(N)=O)N(C(=O)c2cc([N+](=O)[O-])cc([N+](=O)[O-])c2C)C3)c1 (stereo not given in full),?,8,5,-5,-8%,-1%
CCOC(=O)c1[nH]c2ccc(OC)cc2c1NC(=O)C(C)N1CCC2(CC1)OCCO2 (stereo not given),.,.,.,.,-3%,.
Cc1nncn1CCN1C(=O)N(CCc2ccccc2)C2(CCNCC2)C1=O,-24%,.,.,.,.,.
CCn1c(/C=C/c2ccc(O)c(O)c2)nc2ccccc2c1=O,14µM*,10,6,-9,?,-3%
CCCCc1c(C)nc2ccc(OC)cc2c1SCCC(=O)O,45µM*,-13,16,-1,?,.
Cc1ccc(NC(=O)c2cccc(NC(=O)/C=C/c3ccco3)c2)cc1C,40µM*,-7,-14,-23,?,-5%
O=C(COc1ccccc1)NC[C@H]1Cn2c(-c3ccc(Cl)cc3)cnc2CO1,37%[176 µM],.,.,.,.,.
c1cc2nncn2nc1N1CCCC1,20%,1,2,-6,0%,1%
CCNC(=O)N1c2ccc(OCC)cc2C(C)=CC1(C)C,5%[57.4 µM],17,-7,4,?,-22%
COCCN1CCN(c2cc(-c3ccccc3)nc3cc(-c4cccc(F)c4)nn23)CC1,?,-6,-1,-19,?,25µM*

# Screens (PubChem)
